According to the supplement of paper PMC11732987, “Enantioselective OTUD7B fragment discovery through chemoproteomics screening and high-throughput optimisation” (Communications Chemistry, 2025):

Columns and labels:
Assay in all cases: log2 ratio of Biotin-Ahx-Ub-VS probe labelling (fragment/DMSO); higher = less target engagement (more negative = stronger competition), active = hit call of the paper (q ≤ 0.05, log2 ratio ≤ -1)
Conditions in all cases: compound concentration: 200 uM; treatment time: 3 h
USP34 = USP34 (UniProt Q70CQ2)
Method in brief: (§1)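 Labelled DUBs were enriched with NeutrAvidin, digested with LysC and trypsin, and run by diaPASEF LC-MS/MS. The labelling used Biotin-Ahx-Ub-VS at 0.5 µM final for 1 h on HEK293T lysate (495 µg per sample) previously treated in triplicate with fragment at 200 µM or vehicle for 3 h. Values are average log2 fragment/vehicle ratios by unpaired t-test on global-median-normalised Spectronaut quantities of proteins with ≥2 unique peptides.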

USP36 = biological target: T1, USP36 (UniProt Q9P275)
T1 sequence (whole entry): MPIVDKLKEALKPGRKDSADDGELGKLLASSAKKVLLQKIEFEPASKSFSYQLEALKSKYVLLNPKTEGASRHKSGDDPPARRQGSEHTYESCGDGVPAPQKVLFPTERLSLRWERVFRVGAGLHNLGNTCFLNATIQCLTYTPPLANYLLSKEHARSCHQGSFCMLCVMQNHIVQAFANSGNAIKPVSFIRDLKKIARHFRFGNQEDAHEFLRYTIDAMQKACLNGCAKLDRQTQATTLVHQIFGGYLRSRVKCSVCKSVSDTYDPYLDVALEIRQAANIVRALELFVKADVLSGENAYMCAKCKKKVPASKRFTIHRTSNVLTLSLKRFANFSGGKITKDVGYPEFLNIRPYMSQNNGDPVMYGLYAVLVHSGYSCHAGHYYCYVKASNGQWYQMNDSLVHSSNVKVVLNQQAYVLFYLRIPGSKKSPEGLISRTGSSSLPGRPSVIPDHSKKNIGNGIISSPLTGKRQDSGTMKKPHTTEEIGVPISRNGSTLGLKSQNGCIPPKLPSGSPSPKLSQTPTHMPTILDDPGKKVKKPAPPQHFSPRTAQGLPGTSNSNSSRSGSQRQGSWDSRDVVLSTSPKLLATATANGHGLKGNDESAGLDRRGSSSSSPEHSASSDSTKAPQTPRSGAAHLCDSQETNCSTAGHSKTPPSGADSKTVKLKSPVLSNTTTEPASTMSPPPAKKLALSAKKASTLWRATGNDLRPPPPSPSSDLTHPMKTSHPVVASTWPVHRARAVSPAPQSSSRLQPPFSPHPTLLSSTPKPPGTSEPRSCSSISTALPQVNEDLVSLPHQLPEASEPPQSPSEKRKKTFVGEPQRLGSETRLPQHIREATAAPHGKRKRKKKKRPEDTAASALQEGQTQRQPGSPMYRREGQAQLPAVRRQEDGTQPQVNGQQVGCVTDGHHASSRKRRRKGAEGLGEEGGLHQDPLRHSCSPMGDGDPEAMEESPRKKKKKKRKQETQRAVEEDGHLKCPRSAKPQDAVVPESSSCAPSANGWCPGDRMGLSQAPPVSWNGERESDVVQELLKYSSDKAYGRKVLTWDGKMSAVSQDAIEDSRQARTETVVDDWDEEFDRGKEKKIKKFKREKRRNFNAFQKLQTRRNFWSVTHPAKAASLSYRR
Method in brief: as §1

USP38 = biological target: T2, USP38 (UniProt Q8NB14)
T2 sequence (whole entry): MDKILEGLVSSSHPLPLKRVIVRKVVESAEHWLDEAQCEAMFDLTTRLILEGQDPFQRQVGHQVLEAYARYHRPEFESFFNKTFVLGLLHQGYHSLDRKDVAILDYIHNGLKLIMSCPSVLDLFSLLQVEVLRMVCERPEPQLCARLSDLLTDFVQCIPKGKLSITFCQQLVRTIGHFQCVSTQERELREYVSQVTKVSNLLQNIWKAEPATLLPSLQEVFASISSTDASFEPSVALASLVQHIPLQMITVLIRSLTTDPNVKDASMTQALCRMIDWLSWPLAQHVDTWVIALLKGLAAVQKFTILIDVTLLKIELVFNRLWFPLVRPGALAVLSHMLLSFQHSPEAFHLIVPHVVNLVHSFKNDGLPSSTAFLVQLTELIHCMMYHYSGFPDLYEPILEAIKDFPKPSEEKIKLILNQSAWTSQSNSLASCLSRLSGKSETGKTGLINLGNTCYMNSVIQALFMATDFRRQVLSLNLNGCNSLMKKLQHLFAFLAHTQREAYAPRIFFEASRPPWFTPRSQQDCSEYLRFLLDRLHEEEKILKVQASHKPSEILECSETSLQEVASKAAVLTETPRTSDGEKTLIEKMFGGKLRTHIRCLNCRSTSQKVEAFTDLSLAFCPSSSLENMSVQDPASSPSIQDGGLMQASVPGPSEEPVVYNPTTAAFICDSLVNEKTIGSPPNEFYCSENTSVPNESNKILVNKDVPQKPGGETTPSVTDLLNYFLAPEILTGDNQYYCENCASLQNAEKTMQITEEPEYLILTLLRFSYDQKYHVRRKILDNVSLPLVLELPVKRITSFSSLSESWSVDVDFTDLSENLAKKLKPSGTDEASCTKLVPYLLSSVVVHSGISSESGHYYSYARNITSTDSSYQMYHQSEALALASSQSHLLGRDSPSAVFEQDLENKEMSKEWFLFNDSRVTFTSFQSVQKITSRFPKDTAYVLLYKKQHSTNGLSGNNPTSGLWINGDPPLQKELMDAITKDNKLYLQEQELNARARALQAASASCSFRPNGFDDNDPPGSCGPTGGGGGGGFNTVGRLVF
Method in brief: as §1

USP39 = biological target: T3, USP39 (UniProt Q53GS9)
T3 sequence (whole entry): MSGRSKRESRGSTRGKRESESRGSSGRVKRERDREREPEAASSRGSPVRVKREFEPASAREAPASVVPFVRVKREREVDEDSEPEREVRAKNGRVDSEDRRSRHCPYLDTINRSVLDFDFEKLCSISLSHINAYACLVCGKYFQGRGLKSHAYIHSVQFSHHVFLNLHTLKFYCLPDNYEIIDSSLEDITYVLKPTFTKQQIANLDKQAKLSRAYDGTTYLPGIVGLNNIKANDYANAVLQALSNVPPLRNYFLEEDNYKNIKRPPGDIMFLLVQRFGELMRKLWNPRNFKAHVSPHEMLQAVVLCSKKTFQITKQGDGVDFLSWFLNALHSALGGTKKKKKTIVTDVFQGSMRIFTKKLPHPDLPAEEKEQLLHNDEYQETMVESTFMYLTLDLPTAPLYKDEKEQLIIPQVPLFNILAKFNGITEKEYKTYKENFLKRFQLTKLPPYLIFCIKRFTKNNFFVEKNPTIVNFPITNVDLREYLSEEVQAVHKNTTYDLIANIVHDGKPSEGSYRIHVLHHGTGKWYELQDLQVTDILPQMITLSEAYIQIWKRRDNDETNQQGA
Method in brief: as §1

USP4 = biological target: T4, USP4 (UniProt Q13107)
T4 sequence (whole entry): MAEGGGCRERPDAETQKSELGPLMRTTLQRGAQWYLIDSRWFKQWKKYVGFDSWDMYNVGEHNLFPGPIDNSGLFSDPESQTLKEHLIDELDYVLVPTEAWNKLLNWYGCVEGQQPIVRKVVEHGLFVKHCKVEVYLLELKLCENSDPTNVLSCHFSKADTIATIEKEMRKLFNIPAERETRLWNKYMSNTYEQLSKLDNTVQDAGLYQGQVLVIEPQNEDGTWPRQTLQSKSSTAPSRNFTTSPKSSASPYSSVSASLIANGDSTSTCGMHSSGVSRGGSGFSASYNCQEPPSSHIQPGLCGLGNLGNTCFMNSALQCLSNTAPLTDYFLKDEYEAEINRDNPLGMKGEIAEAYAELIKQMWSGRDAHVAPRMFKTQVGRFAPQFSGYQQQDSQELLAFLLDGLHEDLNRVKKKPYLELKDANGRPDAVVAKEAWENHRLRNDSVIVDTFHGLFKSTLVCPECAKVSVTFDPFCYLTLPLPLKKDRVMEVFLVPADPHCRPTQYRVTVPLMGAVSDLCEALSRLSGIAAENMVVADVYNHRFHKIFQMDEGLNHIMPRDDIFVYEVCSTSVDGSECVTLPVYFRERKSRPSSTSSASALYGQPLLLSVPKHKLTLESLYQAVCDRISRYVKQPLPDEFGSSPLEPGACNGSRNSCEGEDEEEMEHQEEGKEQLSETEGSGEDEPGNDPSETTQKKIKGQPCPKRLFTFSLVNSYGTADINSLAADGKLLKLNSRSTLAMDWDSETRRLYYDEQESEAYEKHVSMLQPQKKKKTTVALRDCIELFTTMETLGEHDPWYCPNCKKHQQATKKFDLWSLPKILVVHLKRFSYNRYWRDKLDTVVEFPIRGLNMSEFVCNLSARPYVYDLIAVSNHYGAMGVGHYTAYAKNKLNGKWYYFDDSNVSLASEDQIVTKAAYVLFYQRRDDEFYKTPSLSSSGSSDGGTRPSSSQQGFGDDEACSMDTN
Method in brief: as §1

Measured: log2 ratio of Biotin-Ahx-Ub-VS probe labelling

Sequence of USP34 (Q70CQ2 whole entry, the tested form may be a part): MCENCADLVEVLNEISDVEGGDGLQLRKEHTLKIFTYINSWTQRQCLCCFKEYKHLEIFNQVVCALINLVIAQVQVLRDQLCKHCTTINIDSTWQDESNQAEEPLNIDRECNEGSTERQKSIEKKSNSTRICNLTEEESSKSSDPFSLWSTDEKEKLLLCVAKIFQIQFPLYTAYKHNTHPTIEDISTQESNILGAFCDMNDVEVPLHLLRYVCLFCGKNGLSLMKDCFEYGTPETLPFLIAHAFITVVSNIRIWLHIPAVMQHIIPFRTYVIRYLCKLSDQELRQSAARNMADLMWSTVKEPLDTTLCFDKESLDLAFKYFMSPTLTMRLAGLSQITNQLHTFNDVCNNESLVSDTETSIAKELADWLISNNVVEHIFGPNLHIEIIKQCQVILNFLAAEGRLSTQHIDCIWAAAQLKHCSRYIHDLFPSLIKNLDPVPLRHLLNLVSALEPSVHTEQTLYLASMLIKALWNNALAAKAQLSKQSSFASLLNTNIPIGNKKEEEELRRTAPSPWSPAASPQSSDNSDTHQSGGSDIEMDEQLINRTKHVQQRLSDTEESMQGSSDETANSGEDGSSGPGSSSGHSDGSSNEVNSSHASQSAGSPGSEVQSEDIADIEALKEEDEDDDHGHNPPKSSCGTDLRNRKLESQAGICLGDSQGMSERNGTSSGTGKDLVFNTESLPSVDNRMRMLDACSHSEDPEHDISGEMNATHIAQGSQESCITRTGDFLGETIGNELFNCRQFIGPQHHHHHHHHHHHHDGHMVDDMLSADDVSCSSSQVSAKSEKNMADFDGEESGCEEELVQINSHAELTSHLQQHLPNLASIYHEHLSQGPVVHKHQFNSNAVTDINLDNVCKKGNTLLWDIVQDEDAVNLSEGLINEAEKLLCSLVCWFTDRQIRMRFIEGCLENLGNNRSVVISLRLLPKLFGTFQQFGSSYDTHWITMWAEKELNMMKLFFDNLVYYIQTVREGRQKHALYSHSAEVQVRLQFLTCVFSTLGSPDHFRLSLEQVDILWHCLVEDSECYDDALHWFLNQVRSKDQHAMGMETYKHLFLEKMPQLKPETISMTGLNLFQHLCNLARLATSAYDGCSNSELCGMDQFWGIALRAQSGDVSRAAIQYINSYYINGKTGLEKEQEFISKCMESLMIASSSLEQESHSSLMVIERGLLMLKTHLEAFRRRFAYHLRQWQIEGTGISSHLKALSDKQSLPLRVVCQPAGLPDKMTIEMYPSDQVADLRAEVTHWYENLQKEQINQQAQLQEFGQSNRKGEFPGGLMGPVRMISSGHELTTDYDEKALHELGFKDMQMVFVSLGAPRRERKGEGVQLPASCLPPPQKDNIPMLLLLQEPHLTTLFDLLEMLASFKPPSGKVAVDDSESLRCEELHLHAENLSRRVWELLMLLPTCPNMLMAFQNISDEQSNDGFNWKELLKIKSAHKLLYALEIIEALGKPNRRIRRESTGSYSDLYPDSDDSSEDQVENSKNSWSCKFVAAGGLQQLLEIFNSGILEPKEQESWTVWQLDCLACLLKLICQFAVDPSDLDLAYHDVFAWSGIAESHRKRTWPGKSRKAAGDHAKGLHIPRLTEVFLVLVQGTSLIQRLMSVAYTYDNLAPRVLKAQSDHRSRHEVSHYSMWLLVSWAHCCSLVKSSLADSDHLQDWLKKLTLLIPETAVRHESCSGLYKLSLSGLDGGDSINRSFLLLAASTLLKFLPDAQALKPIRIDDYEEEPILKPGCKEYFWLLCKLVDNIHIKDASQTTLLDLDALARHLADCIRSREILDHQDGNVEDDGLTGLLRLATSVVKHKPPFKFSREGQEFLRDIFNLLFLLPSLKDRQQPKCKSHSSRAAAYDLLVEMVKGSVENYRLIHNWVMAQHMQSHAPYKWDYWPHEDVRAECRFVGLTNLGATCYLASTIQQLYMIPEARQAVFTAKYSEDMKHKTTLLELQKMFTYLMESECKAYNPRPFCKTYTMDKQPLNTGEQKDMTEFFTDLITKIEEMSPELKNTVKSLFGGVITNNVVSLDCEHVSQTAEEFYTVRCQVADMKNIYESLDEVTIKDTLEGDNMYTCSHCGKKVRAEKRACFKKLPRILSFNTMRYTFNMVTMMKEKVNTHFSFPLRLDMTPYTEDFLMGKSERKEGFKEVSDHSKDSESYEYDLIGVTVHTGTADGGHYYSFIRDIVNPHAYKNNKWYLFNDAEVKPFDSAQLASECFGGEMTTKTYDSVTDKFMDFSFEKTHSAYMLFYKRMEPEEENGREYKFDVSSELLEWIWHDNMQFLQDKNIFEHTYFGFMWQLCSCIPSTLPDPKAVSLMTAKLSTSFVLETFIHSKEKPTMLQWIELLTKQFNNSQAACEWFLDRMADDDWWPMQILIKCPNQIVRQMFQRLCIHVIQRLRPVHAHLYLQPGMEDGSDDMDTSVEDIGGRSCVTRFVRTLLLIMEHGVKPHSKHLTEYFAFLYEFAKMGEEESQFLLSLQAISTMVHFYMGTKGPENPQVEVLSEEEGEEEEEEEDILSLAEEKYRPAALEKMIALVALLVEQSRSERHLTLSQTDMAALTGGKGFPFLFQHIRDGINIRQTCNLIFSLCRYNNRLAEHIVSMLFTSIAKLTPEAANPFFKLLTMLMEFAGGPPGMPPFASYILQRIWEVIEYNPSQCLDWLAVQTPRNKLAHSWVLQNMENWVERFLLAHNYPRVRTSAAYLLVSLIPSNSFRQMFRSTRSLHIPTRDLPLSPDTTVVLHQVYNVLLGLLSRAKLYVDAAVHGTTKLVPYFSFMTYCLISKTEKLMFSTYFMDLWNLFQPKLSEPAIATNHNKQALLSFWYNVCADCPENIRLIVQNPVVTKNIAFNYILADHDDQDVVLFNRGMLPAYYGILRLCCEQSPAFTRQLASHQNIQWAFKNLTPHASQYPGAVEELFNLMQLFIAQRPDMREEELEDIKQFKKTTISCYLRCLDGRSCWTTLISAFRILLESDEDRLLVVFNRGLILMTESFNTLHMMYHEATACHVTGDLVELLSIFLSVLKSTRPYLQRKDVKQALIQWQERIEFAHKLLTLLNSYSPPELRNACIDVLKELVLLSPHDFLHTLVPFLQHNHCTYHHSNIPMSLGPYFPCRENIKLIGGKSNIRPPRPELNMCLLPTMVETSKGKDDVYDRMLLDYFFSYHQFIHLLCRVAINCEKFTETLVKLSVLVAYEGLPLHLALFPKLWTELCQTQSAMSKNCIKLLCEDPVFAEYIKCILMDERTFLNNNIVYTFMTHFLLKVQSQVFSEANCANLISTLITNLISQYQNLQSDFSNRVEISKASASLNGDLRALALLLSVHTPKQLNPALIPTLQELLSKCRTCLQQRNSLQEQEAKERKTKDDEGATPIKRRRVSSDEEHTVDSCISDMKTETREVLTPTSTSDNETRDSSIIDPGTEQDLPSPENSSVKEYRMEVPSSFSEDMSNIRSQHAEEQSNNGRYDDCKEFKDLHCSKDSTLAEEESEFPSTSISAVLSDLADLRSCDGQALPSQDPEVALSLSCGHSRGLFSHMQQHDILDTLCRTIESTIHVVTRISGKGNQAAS

Cc1ccc(C)c(NC(=O)CCl)c1
inactive: USP34 -0.458 | USP36 -0.1 | USP38 -0.159 | USP39 0.199 | USP4 -0.443
